± gives the standard deviation.
test system: EfPiwi piRISC loaded with L1MC piRNA (26 nt); experiment: pre-steady-state target cleavage rate (min^-1); auxiliary factor: 500 nM Ephydatia muelleri Gtsf1; guide: L1MC piRNA 5'p-UAACUAAAUACUAUGCAAGCUGUAGG; MIWI and MILI are mouse PIWI proteins and EfPiwi is from a freshwater sponge; tags in brackets are library labels; higher = faster piRNA-guided slicing of the target
Method: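 Cleave-'n-Seq: a library of target RNAs (target site in constant flanks) at […] was incubated with 1 nM active freshwater sponge Ephydatia fluviatilis Piwi piRISC (synthetic 5'-monophosphorylated piRNA guide) with or without 500 nM EmGtsf1 at 33 °C for 1 min to 16 h. Uncleaved targets were sequenced and the pooled three trials fitted to a burst-and-steady-state model to give the pre-steady-state cleavage rate (min^-1). Sequence is the target site only. Fits with R² ≤ 0 are excluded.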

Sequence | pre-steady-state target cleavage rate
UCCUGGAACAGCUUGCAUAGUAUCUAGUUA | 0.0068 ± 0.0027
UCCUCCUACAGCUUGCAUAGUUAUUAGUAA | 0.00524 ± 0.0028
UCCUCCUACACCUUGCAUAGUAUUUACAAA | 0.00304 ± 0.0025
UCCUCCUACAGCUUGCAUAGUUAAUAGAAA | 0.00366 ± 0.0031
UCCUGGAUGUGCUUGCACAGUAUUUAGUUA | 0.00686 ± 0.0028
UCCUCCUACAGCUGCAUAGUAUUUAGUUA | 0.0884 ± 0.026
UCCUGGAUGUCGAACCAUAGUAUUUAGUUC [g2:g15:cont:t1C] | < 0.0001
UCCUGGAUCAGCUUGCAUAGUAAUUUAGUUA | 0.00371 ± 0.0025
UCCUGCAUGAGCUUGCAUAGUAUUUACAAA | 0.00266 ± 0.0017
UCCUGGUACAGCUUGCAUAGUAUUUAGUAUA | 0.00633 ± 0.0024
UCCUGCUACAGCCUUGCAUAGUAUUUAGUUA | 0.0116 ± 0.0041
UCCUGCAACAGGUUGCAUAGUAUUUAGUUA | 0.018 ± 0.0035
UCCUGGAUGUCGACGCAUAGUAUUUAGUUA | 0.00545 ± 0.0032
UCCUGGAUCUGCUAGCAUAGUAUUUAGUUA | 0.0121 ± 0.0038
UCCUGGAUGAGCUUGCAUAGCAUUUAGUUA | 0.0029 ± 0.0019
UCCUGGAUGUCCUUGCAUAUUAUUUAGUUA | 0.00283 ± 0.0025
UCCUGGAACAGCUUGCAUAGUAUUAAGAAA | 0.00313 ± 0.0019
UCCUGCUACAGCUUGCAUAGAAUUUAGAAA | 0.00251 ± 0.0016
UCCUGGAACAGCUAGCUUAGUAUUUAGUUA | 0.00846 ± 0.0037
UCCUGGAUGAGCUUGCAUUGUAAUUAGUUA | 0.00306 ± 0.0025

Sequence | pre-steady-state target cleavage rate
UCCUGGUACAGCUUGCAUAGUAUUUACGUUA | 0.00346 ± 0.0025
UCCUGCUACAGCUCGCAUAGUAUUUAGUUA | 0.0122 ± 0.0028
UCCUGGAACAGCUUGCAUAGUAAUUAGUUA | 0.00814 ± 0.0027
UCCUGGUACAGCUUGCAUAGUAAUUAGUAA | 0.00568 ± 0.0029
UCCUGGAUGAGCUAGCAUAGUAUUUUGUUA | 0.00327 ± 0.003
UCCUCCUACUGCUUGCAUAGUAUUUUCAAA | 0.00274 ± 0.0026
UCCUCGUACUGCUUGCAUAGUAUUUAGUUA | 0.0721 ± 0.018
UCCUGCUAGAGCUUGCAUAGUAUUUACAAA | 0.00266 ± 0.0021
UCCUGCUACAGCUUGCAUAGUAAUAAGUUA | 0.0044 ± 0.002
UCCUGGUAGAGCUUGCAUAGUAAUUAGUUA | 0.00406 ± 0.0024
UCCUGGAAGUGCUUGCAUAGUAUUUAGUAA | 0.00343 ± 0.0027
UCCUGGAUCAGGUUGCAUAGUAUUAAGUUA | 0.00407 ± 0.0025
UCCUGGUUCAGCAUGCAUAGUAUUUAGUUA | 0.0347 ± 0.0092
UCCUGGAACAAGCUUGCAUAGUAUUUAGUUA | 0.0156 ± 0.0043
UCCUGGAUGUGCUGGCAUAGUAUUUAGUUA | 0.00525 ± 0.0029
UCCUGGUACAGCAUGCAUAGUAUUAAGUUA | 0.00442 ± 0.002
UCCUGCUACAGGUUGCAUAGUAAUUAGUUA | 0.00595 ± 0.0019
UCCUGGAACACCUUGCAUAGUAUUAAGUUA | 0.00303 ± 0.0027
UCCUGGAUGUCGAACGUAAGUAUUUAGUGA | < 0.0001
UCCUGCUACAGCUUGCUUACUAUUUAGUUA | 0.0113 ± 0.005

— the supplement of paper PMC10338343
